PubChem BioAssay (Tox21)
Records with an inconclusive call do not appear. A call without a number means that no potency is given here. Values without a mark were called inactive. Active and inactive are the calls of the source. Calls follow the shape of the dose curve; as a rule, active = well fitted cell-killing curve with a large enough effect in the repeat runs; inconclusive = weak or mixed curves; inactive = flat fitted curve, though single readings scatter.

Assay: qHTS RealTime-Glo MT Cell Viability Assay in HepG2 cells - 8 hour (AID 1224873); also: nearly all actives have a fitted effect of over 55% in size
Settings: RealTime-Glo luminescence; series mostly up to 76.8 µM
Text: National Center for Advancing Translational Sciences [NCATS]
NIH Chemical Genomics Center [NCGC]
U.S. Environmental Protection Agency [EPA]
National Institutes of Environmental Health Sciences [NIEHS]
National Toxicology Program [NTP]
U.S. Food and Drug Administration [FDA]
Measure of cell viability is critical in the cell-base assay. Analysis of cell viability is necessary for the characterization of cell responses to cytotoxic drugs and environmental stress. A RealTime-Glo MT Cell Viability Assay to monitor cell viability in real time of continues cell culture during 40 hours of compound treatment was used to screen Tox21 10K library compounds in HepG2 cells. The RealTime-Glo MT Cell Viability Assay is a nonlytic, homogeneous, bioluminescent method to measure cell viability in real time using a simple, plate-based method. The assay involves adding NanoLuc luciferase and a cell-permeant prosubstrate to cells in culture. Viable cells reduce the proprietary prosubstrate to generate a substrate for NanoLuc luciferase. This substrate diffuses from cells into the surrounding culture medium, where it is rapidly used by the NanoLuc Enzyme to produce a luminescent signal. The signal correlates with the number of viable cells, making the assay well suited for cytotoxicity studies.
Tox21 Assay Protocol Summary:
The mixture of HepG2 cell suspension and reagents were dispensed at 600cells/6 ul/well in 1536-well tissue culture treated black solid bottom plates using a Multidrop dispenser. After the assay plates were incubated at a 37 C/5% CO2 incubator for 5 hours, 23 nL of compounds dissolved in DMSO, positive and negative controls was transferred to the assay plate by a pintool work station. The plates were incubated at 37 C for 40 hours. The luminescence intensity were measured at 0h, 8h, 16h, 24h, 32h and 40h time points using ViewLux plate reader during compound treatment.
Potency is read from the fitted curve at half-maximal effect.

Row | SMILES | Potency | viability change, negative = cytotoxic
1 | NC1CCN(c2nc3c(cc2F)c(=O)c(C(=O)O)cn3-c2ccc(F)cc2F)C1 (stereo not given) | inactive | –
2 | CCCOc1ccc2nc(NC(=O)OC)[nH]c2c1 | inactive | –
3 | CC1(C)[C@H]2CC[C@]1(C)[C@H](O)C2 | inactive | –
4 | CCCC(C)C | inactive | –
5 | CC(C)(C)c1ccc(S)cc1 | inactive | –
6 | C#CCOC(=O)[C@@H](C)Oc1ccc(Oc2ncc(Cl)cc2F)cc1 | inactive | –
7 | O=CNc1ccccc1 | inactive | –
8 | O=C(O)c1cn(C2CC2)c2cc(Cl)c(F)cc2c1=O | inactive | –
9 | CN(C(=O)CCCOc1ccc2[nH]c(=O)ccc2c1)C1CCCCC1 | inactive | –
10 | CCCCCCCCCCCCCCCCCBr | – | -6.16% [at 15.8 µM]
11 | COCCO | inactive | –
12 | CC(=O)CC(=O)c1ccccc1 | inactive | –
13 | CC(C)(C)C1CCCCC1O (stereo not given) | inactive | –
14 | CC(C)(C)C(=O)OCOP(=O)(COCCn1cnc2c(N)ncnc21)OCOC(=O)C(C)(C)C | inactive | –
15 | Cc1c(Cn2ccnc2)c2ccccc2n1CCC(=O)O | inactive | –
16 | O=C(c1ccc(O)cc1)c1ccc(O)cc1 | inactive | –
17 | COc1cc(C(C)(C)C)c(O)c(C(C)(C)C)c1 | inactive | –
18 | NC(N)=NN=C(/C=C/c1ccc([N+](=O)[O-])o1)/C=C/c1ccc([N+](=O)[O-])o1 | 4.25 µM (active) | –
19 | CCC(C)N(C)C(=O)c1cc2ccccc2c(-c2ccccc2Cl)n1 (stereo not given) | inactive | –
20 | O=C(Nc1ccccc1)OCC(CN1CCCCC1)OC(=O)Nc1ccccc1 (stereo not given) | inactive | –

Row | SMILES | Potency | viability change, negative = cytotoxic
21 | N#CCc1cccc(C(F)(F)F)c1 | inactive | –
22 | Cc1ccc2c(ccc3ccccc32)c1 | inactive | –
23 | CC(C)CCCCCCOC(=O)c1ccc(C(=O)OCCCCCCC(C)C)c(C(=O)OCCCCCCC(C)C)c1 | inactive | –
24 | O=C1c2cccc(O)c2C(=O)c2c(O)cc(CO)cc21 | inactive | –
25 | Nc1nc(N)c(-c2ccccc2)s1 | inactive | –
26 | N#CCCNCCC#N | inactive | –
27 | CC(=O)SCc1ccco1 | inactive | –
28 | NC(=S)N/N=C/c1cccnc1 | inactive | –
29 | N#Cc1c(F)cccc1F | inactive | –
30 | O=[N+]([O-])c1cc[n+]([O-])cc1 | inactive | –
31 | CC[C@H](C)[C@@H](C(=O)O)n1sc2ccccc2c1=O | inactive | –
32 | CCN(CC)CCOc1ccc2c(c1)C(=O)c1cc(OCCN(CC)CC)ccc1-2 | inactive | –
33 | CC(=O)/C=C/C1C(C)=CCCC1(C)C (stereo not given) | inactive | –
34 | CCOc1ccc(NC(=O)CC(C)=O)cc1 | inactive | –
35 | CCCCCCCCCCCCC(=O)O | inactive | –
36 | Nc1cnn([C@@H]2O[C@H](CO)[C@@H](O)[C@H]2O)c(=O)n1 | inactive | –
37 | Cc1cccc(Oc2ccccc2)c1 | inactive | –
38 | Oc1ccc(O)c2c(O)cccc12 | inactive | –
39 | Oc1ccc2c(c1)OCO2 | inactive | –
40 | COCCCCCCCCOCCC[Si](C)(O[Si](C)(C)C)O[Si](C)(C)C | inactive | –
